The source of these data is ChEMBL document CHEMBL1157539, “Thousands of chemical starting points for antimalarial lead identification” (Nature, 2010).

Common to all, as to format: functional
The test system of test [1] is Plasmodium falciparum. The experiment in a line: GSK_TCMDC: Inhibition of Plasmodium falciparum 3D7 in whole red blood cells, using parasite LDH activity as an index of growth. Test compounds present at 2uM.
In test [2] the test system is Plasmodium falciparum. The experiment in a line: GSK_TCMDC: Inhibition of Plasmodium falciparum Dd2 in whole red blood cells, using parasite LDH activity as an index of growth. Test compounds present at 2uM.
In the next test the test system is HepG2. The experiment in a line: GSK_TCMDC: Percent inhibition of human HepG2 cell line. Test compounds present at 10uM.

With `Cl.FC(F)(F)c1ccc2c(NCCNc3ccnc4cc(C(F)(F)F)ccc34)ccnc2c1`, the Inhibition (usually the relative decrease from the control value, in per cent) turned out to be 100% in the test with Plasmodium falciparum [1], 100% with Plasmodium falciparum [2] and 21% in the test on HepG2.
In the case of `O=S(=O)(Nc1cccc(CCN2CCC(N3CCCCC3)CC2)c1)c1ccccc1C(F)(F)F`, the Inhibition in the test on Plasmodium falciparum [1] turned out to be 82%; in the test with Plasmodium falciparum [2] it was 32%; in the test on HepG2, 21%.
The like results for `CC[C@H]1CN(Cc2ccco2)CC[C@H]1CCCc1ccnc2ccc(O)cc12` were, in that order, 93%, 14% and 31%.
For `COc1ccc(CN2CCCC(OC(c3ccc(F)cc3)c3ccc(F)cc3)C2)c(O)c1` (stereo unspecified) the same measures were 100%, 99% and 16%.
Regarding `Cc1cc(Nc2ccc(O)cc2)nc2cc(O)ccc12.Cl`, the Inhibition in the test with Plasmodium falciparum [1] came out at 100%; in the test with Plasmodium falciparum [2], 9%; in the test with HepG2, 0%.
The like results for `FC(F)(F)c1ccc2[nH]c(-c3ccc(-c4ccc(CNCCN5CCNCC5)cc4)cc3)nc2c1.O=C(O)C(F)(F)F` were, in that order, 92%, 74% and 13%.
For `C#CCOc1ccc(N2C(N)=NC(N)=NC2(C)C)cc1.Cl` the same measures were 94%, 0% and 43%.
Regarding `OC(CNCc1cccc(Oc2ccc(Cl)cc2)c1)c1cc(C(F)(F)F)cc(C(F)(F)F)c1` (stereo unspecified), the Inhibition with Plasmodium falciparum [1] came to 99%; in the test with Plasmodium falciparum [2], 100%; in the test on HepG2, 0%.
The like results for `Oc1ccc2nc(NCCCc3ccccc3)nc(NCCCc3ccccc3)c2c1` were, in that order, 100%, 93% and 5%.
Take `COc1cc2nccc(Nc3cc(C)cc(O)c3)c2cc1OC.Cl`: the Inhibition with Plasmodium falciparum [1] came to 97%; with Plasmodium falciparum [2], 0%; in the test on HepG2 it was 0%.
On to `C=CCc1cc(OC)ccc1OCCCOc1c(C)nc(N)nc1N.Cl`, for which the figures for the Inhibition in the test on Plasmodium falciparum [1], with Plasmodium falciparum [2] and in the test on HepG2 were 92%, 97% and 67%, respectively.
For `CN(Cc1cccc(F)c1)C1CCCN(c2cc(NC(=O)c3ccccc3)ccn2)C1.O=C(O)C(F)(F)F` (stereo unspecified) the same measures were 93%, 50% and 3%.
